The nature of experiment [1]: P. berghei load reduction in hepatocytes – cell-based, HepG2, luciferase luminescence, HepG2 viability, primary screen (AID 624349; in the data active means parasite load remaining mostly below about 12%, no sharp cut-off; inactive means mostly above about 10%;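 further: 100% = mean of DMSO negative control wells on the same plate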). The settings on record: P. berghei liver stage in HepG2, luciferase luminescence, concentration not given here; parasite load remaining: stronger effect = lower value; viability: measured here: HepG2 viability without parasites.
Experiment [2] in a line: signal quenchers or enhancers, Cy5 substrate/SSB – biochemical, NIH Clinical Collection, E. coli SSB, artefact control for HCV NS3 helicase inhibitor project (AID 743268; call rule not given here). The settings on record: Cy5-oligo bound E. coli SSB, fluorescence interference.
In experiment [3] the test system is Hepatitis C virus NS3 helicase. In words: blockers of NS3h binding to DNA – biochemical, fluorescence polarization, NIH Clinical Collection, primary screen (AID 743270; call rule not given here). The settings on record: NS3 helicase binding to Cy5-dT15 DNA, stronger effect = higher value, concentration not given here. For orientation: In fluorescence polarisation assays a small probe gives low polarisation when free and higher when bound to something large.

The target of experiment [4] is Single-stranded DNA-binding protein (Escherichia coli (strain K12)) (UniProt P0AGE0). The experiment in a line: SSB-ssDNA binding inhibitors – biochemical, fluorescence polarization, NIH Clinical Collection, counter-screen for HCV NS3 helicase inhibitor project (AID 743271; in the data active means inhibition above about 28%). The settings on record: E. coli SSB-DNA binding, stronger effect = higher value, concentration not given here.

Experiment [5] in a line: compounds distorting NS3 helicase fluorescence signal – biochemical, NIH Clinical Collection, artefact control for HCV NS3 helicase inhibitor project (AID 743272; call rule not given here;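 further: HCV NS3 helicase with a Cy5 labelled single stranded DNA probe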). The settings on record: fluorescence interference counterscreen, HCV NS3 helicase assay; stronger effect = lower value. Background: The purpose of a counterscreen is to sort out artefacts and off-target activity.
A short description of experiment [6]: modulation of C. elegans fzo-1 (AID 1259413; call rule not given here;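 further: fzo-1 mutant C. elegans worms in liquid wells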). The settings on record: C. elegans fzo-1 modulator screen, mean read-out; stronger effect = higher value.
Experiment [7] is described as follows: viability loss with induced miR-34 in A549 – imaging, A549 dox-inducible miR-34, nuclei and caspase counts, primary screen (AID 1347080;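 active means compounds whose cell count with miR-34 switched on is under 0.7 times the count with it off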). The settings on record: A549 miR-34 inducible, Hoechst nuclei count, 48 h.
Experiment [8] is described as follows: MELAS cybrid and Rieske KO viability enhancers – cell-based, MELAS cybrids, Rieske KO mouse fibroblasts, CellTiter-Glo, primary screen (AID 1508586;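 active means mean z-score across replicates of 1.96 or higher in either the MELAS or the Rieske mutant cell line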;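 further: z relative to plate mean and SD of compound and empty wells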). The settings on record: low glucose. A general note: Cellular ATP, detected with luciferase, serves as a proxy for viable cell number.
A short description of experiment [9]: galactose survival enhancers in mitochondrial complex I cybrids – cell-based, galactose medium, ATP luminescence, primary screen (AID 1645843;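 active means z-score of at least 1.8 in each of two replicates, scored against plate mean and spread of sample wells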;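 further: positive z means more ATP and so rescue of galactose-driven cybrid death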). The settings on record: complex I mutant cybrid cells, 72 h, stronger effect = higher value.
In experiment [10] the test system is F380Y. In words: BK channel mutant inhibitors and activators – cell-based, U2OS BacMam, thallium flux, beta subunits, selectivity assay, profiling panel (AID 1259406).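 Further: initial slope of Thallos dye fluorescence rise after thallium is added; log ratio against the mean of 0.3% DMSO vehicle wells on the same plate.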 The settings on record: U2OS BacMam BK variants, at 30 µM.
The subject of experiment [11] is F380Y/beta1. The experiment is described as above. The settings on record: U2OS BacMam BK variants, at 30 µM.
Experiment [12] has as its system F380Y/beta2Delta. Described as above. The settings on record: U2OS BacMam BK variants, at 30 µM.
Experiment [13] has as its system F380Y/beta4. Described as above. The settings on record: U2OS BacMam BK variants, at 30 µM.
The target in experiment [14] is Calcium-activated potassium channel subunit alpha-1 (Homo sapiens) + Leucine-rich repeat-containing protein 26 (Homo sapiens) (UniProt Q12791+Q2I0M4). The description is as above. The settings on record: U2OS BacMam BK variants, F380Y/Slo1WT/gamma1, at 30 µM.
For experiment [15], the system named is R275C. The experiment is described as above. The settings on record: U2OS BacMam BK variants, at 30 µM.
The subject of experiment [16] is R275C/beta1. The description is as above. The settings on record: U2OS BacMam BK variants, at 30 µM.
The subject of experiment [17] is R275C/beta2Delta. Described as above. The settings on record: U2OS BacMam BK variants, at 30 µM.
In experiment [18] the test system is R275C/beta4. The experiment is described as above. The settings on record: U2OS BacMam BK variants, at 30 µM.
In experiment [19] the test system is R275C/Slo1WT/beta2. The description is as above. The settings on record: U2OS BacMam BK variants, at 30 µM.
Experiment [20] has as its system Neuropilin-2 / VEGF-C interaction (human). In words: small molecules blocking Neuropilin-2/VEGF-C interaction – biochemical, microplate binding format, z-score (AID 743281; call rule not given here). The settings on record: microplate NRP2/VEGF-C binding assay; stronger effect = lower value.
Where [21] appears, read: stronger effect = lower value, cell number ratio, induced over uninduced.
Where [22] appears, read: measured here: relative caspase fold change +Dox/-Dox.
Setting [23] is: measured here: total cells with miR-34 induction, stronger effect = lower value.
Setting [24] is: measured here: total cells without miR-34 induction.
Where [25] appears, read: MELAS cybrid survival, CellTiter-Glo 48 h, stronger effect = higher value.
Where [26] appears, read: Rieske KO mouse fibroblast survival, CellTiter-Glo 72 h.

Molecules are shown by their SMILES. Several values for one entry are separate records, joined by “and”; a condition that tells them apart may be missing. Identical values can stand only once. Activity calls are given as the source filed them.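 How the source made its calls, unless noted: active means thallium flux through the channel raised or lowered by more than 3 SD from vehicle-only wells, actives on both sides; inactive means the rest.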

Chain of Calcium-activated potassium channel subunit alpha-1 (Homo sapiens) + Leucine-rich repeat-containing protein 26 (Homo sapiens) (Q2I0M4 whole entry, looked up, one chain of several): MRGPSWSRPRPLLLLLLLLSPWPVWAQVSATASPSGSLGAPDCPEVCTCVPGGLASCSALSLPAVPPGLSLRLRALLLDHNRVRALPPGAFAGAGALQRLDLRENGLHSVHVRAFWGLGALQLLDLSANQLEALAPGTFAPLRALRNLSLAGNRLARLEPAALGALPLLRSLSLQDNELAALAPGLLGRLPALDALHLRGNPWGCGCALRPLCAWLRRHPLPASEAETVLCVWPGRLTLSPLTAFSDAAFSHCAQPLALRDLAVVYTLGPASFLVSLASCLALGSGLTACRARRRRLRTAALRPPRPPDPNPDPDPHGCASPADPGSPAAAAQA

By viability is commonly meant a read-out of living cells in per cent, often relative to untreated cells. What is called inhibition is the change of the read-out against control, counted positive when it falls. With `Cc1onc(-c2ccccc2)c1C(=O)NC1C(=O)N2C1SC(C)(C)C2C(=O)O` (centres undefined), the parasite load remaining in experiment [1] is 62.5% (inactive). In addition, the viability in experiment [1] is 137%. Moreover, the fluorescence ratio in [2] was 1.01 (inactive); in [5], 1 (inactive). Moreover, the inhibition was -1.36% (inactive) in experiment [3] and 2.57% (inactive) in [4]. The mean signal in [6] is 250 (inactive). Also, the fold change was 0.977 (inactive) and 0.865 (inactive) in experiment [7] (setting [21]); 2.75 and 0.316 in experiment [7] (setting [22]). The cell count is 10800 and 8670 in experiment [7] (setting [23]); 11000 and 10000 in experiment [7] (setting [24]). For the same molecule, the z-score in experiment [8] (setting [25]) is 1.06 (inactive); in [8] (setting [26]) it was 0.0389; in experiment [9], 0.33 (inactive) and 0.12 (inactive). The log fold change Tl+ flux in experiment [10] was -0.000886 (inactive); in [11], -0.0194 (inactive); in [12] it was -0.0125 (inactive); in experiment [13], -0.0665 (inactive); in experiment [14] it was 0.0114 (inactive); in experiment [15], 0.00519 (inactive). The log fold change Tl+ flux in experiment [16] is 0.0152 (inactive); in [17], 0.00981 (inactive); in [18] it was -0.0329 (inactive); in [19], -0.0606 (inactive).
Consider `O=C(O)C[C@H](O)C[C@H](O)/C=C/c1c(C2CC2)nc2ccccc2c1-c1ccc(F)cc1`, for which the parasite load remaining in experiment [1] was 177% (inactive). Besides, the viability in experiment [1] was found to be 60.8%. Besides, the fluorescence ratio is 0.98 (inactive) in experiment [2] and 0.96 (inactive) in [5]. Besides, the inhibition was -2.84% (inactive) in experiment [3] and -1.18% (inactive) in experiment [4]. Moreover, the result in [20] was inactive. In addition, in experiment [6], the mean signal is 212 (inactive). Besides, the fold change in [7] (setting [21]) was 1.25 (inactive); in experiment [7] (setting [22]) it was 0.319. In addition, the cell count in experiment [7] (setting [23]) is 1740; in [7] (setting [24]), 1390. Moreover, the log fold change Tl+ flux in [10] is -0.03 (inactive); in [11] it was 0.292 (active); in experiment [12], 0.0555 (inactive); in experiment [13] it was 0.0888 (inactive); in [14], 0.113 (active); in experiment [15] it was 0.0026 (inactive). The log fold change Tl+ flux in experiment [16] was 0.226 (active); in experiment [17], 0.114 (active); in experiment [18] it was 0.107 (active); in [19] it was 0.12 (active).
`O=C1c2c(O)cc(O)cc2O[C@H](c2ccc(O)c(O)c2)[C@H]1O`: the parasite load remaining in experiment [1] is 112% (inactive). In addition, the viability in experiment [1] is 91%. For the same molecule, the fluorescence ratio in experiment [2] and in experiment [5] was 0.99 (inactive) throughout. Besides, the inhibition was 1.19% (inactive) in [3] and -1.64% (inactive) in experiment [4]. For the same molecule, in experiment [20], the z-score is -0.839 (inactive). The mean signal in experiment [6] was 241 (inactive). For the same molecule, the log fold change Tl+ flux in experiment [10] was 0.0483 (inactive); in [11], -0.0233 (inactive); in experiment [12] it was 0.00163 (inactive); in [13], 0.00589 (inactive); in [14], 0.0266 (inactive); in [15] it was -0.0716 (inactive). Also, the log fold change Tl+ flux is -0.00477 (inactive) in experiment [16], 0.0423 (inactive) in [17], 0.0387 (inactive) in experiment [18] and -0.0121 (inactive) in experiment [19].
Regarding `CC1CNc2c(cccc2S(=O)(=O)N[C@@H](CCCN=C(N)N)C(=O)N2CC[C@@H](C)C[C@@H]2C(=O)O)C1` (some centres undefined), the parasite load remaining in experiment [1] is 91.7% (inactive) and 25.6% (inactive). In [1], the viability is 75.9% and 68%. Moreover, the values for the fluorescence ratio in experiment [2] and in experiment [5] were 1.01 (inactive) and 0.96 (inactive), respectively. Moreover, the inhibition in [3] is -2.77% (inactive); in [4] it was -0.1% (inactive). The z-score in experiment [20] was -1.46 (inactive); in experiment [8] (setting [25]), -0.605 (inactive) and 0.47 (inactive); in [8] (setting [26]), -0.277 and -0.497; in experiment [9] it was 0.59 (inactive). Besides, the mean signal in experiment [6] is 269 (inactive). The figures for the fold change in experiment [7] (setting [21]) and in experiment [7] (setting [22]) were 0.891 (inactive) and 1.15, respectively. Further, the results for the cell count in [7] (setting [23]) and in experiment [7] (setting [24]) were 10400 and 11700, respectively. In addition, the log fold change Tl+ flux was -0.00418 (inactive) in [10]; 0.00744 (inactive) in experiment [11]; 0.0133 (inactive) in [12]; 0.00267 (inactive) in [13]; -0.0355 (inactive) in experiment [14]; -0.0227 (inactive) in experiment [15]. Also, the log fold change Tl+ flux in experiment [16] is -0.0183 (inactive); in experiment [17], -0.0418 (inactive); in experiment [18], -0.0138 (inactive); in [19] it was 0.0382 (inactive).

Values taken from PubChem BioAssay.
